Bioassay records as filed in PubChem.
This is a sample that favours compounds with a hit; in the whole collection about 3.6% have one here.
TGFb inhibitor = qHTS for Inhibitors of TGF-b; 1.2% of 410,000 active; Potency, µM (top dose mostly 46.1 µM), for inactives: at the top dose activity, negative = inhibition, usual class: inhibitors; HepG2 CAGA-GFP TGF-b/SMAD3 reporter, GFP fluorescence, 18 h; TGF-beta stimulated, 500 pg/mL final; AID 588855, 2011; note: % is set by controls: 0 for no effect and ±100 for the full control effect; nearly all actives have a fitted effect of over 65% in size
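HEPG2 CAGA-GFP reporter cells (1000/well, DMEM with 1% FBS) received compounds, then recombinant TGF-beta at 500 pg/mL final for 18 hours at 37 degrees C. Per-cell GFP summed per well was normalised to unstimulated and stimulated DMSO controls before curve fitting.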
Nrf2 activator = qHTS of Nrf2 Activators; AREc32 ARE-luciferase reporter (MCF7-derived line), luminescence, 24 h; Potency, µM (highest dose often 46.1 µM), for the others: at the top dose activation, hits mostly activators; 0.31% of 410,000 active; AID 624171, 2012; note: % of control where 0% means no effect; nearly all actives have a fitted effect of over 65% in size
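Cells of the AREc32 ARE-luciferase line are plated in OPTI-MEM containing 5% FBS and left overnight at 37 deg C. Compounds are pinned in, incubation continues 24 hr, and firefly luciferase signal is then measured.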
A549 viability = Nrf2 qHTS screen for inhibitors: counterscreen for cytotoxicity; Potency, µM (highest dose often 46 µM), without a hit: top-dose activity change, negative = cytotoxicity, usual class: inhibitors; 0.16% of 390,000 active; AID 504648, 2011; A549 ARE-Fluc cells, CellTiter-Fluor viability, 18-24 h; note: % is set by controls: 0 for no effect and ±100 for the full control effect
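A549 ARE_Fluc cells in 5% FBS OPTI-MEM were exposed to compounds in concentration-response for 18-24 h at 37 deg C. Viability was read by CellTiter-Fluor fluorescence (Ex 405/Em 525) after 30 min, before the luciferase read.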
Nrf2 block = Nrf2 qHTS screen for inhibitors; A549 ARE-Fluc reporter, luciferase luminescence, 18-24 h; AID 504444, 2011; 2.1% of 360,000 active; Potency, µM (doses to about 46 µM), without a hit: top-dose activity change, negative = inhibition, most hits filed as inhibitors; note: % is set by controls: 0 for no effect and ±100 for the full control effect; nearly all actives have a fitted effect of over 60% in size
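Quantitative HTS in A549 cells stably bearing an antioxidant response element-firefly luciferase construct. Inhibition of Nrf2-driven transcription was scored by luminescence after 18-24 h of compound exposure at 37 °C.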
HepG2 viability = qHTS for Inhibitors of TGF-b: Cytotox Counterscreen | Potency, µM (series often up to 46.1 µM), without a hit: top-dose activity change, negative = cytotoxicity, hits mostly cytotoxic | HepG2 CAGA-GFP viability, ATP luminescence, 18 h | 0.76% of 410,000 active
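HepG2 CAGA-GFP cells (1000/well, DMEM with 1% FBS) received compound, then TGF-beta at 500 pg/mL final, and were incubated 18 hours at 37 degrees C. Viability was read by CellTiter-Glo luminescence. Media-only wells were set as complete cell-killing and DMSO as no toxicity.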
* hit, by the source's call; ? = inconclusive; · = no result shown; [ ] = dose if it differs, or a comment. Calls come from the whole dose curve; as a rule, active = well fitted curve in the direction sought with a large enough effect; inconclusive = small, poorly fitted or top-dose-only effect, or another doubt; inactive = no such curve, though single readings can be large; an effect the other way counts as inactive or inconclusive. Potency is the fitted concentration of half-maximal effect.

SMILES | TGFb inhibitor | Nrf2 activator | A549 viability | Nrf2 block | HepG2 viability
COc1ccc(-n2cc(-c3ccc4c(c3)OCO4)n(CC(=O)Nc3cc(Cl)ccc3C)c2=O)cc1 | -8% | 4% | -19% | ? | -14%
O=C(NCCc1nc2ccccc2[nH]1)c1ccc(F)cc1 | -17% | -1% | -1% | · | 3%
CCOC(=O)c1c(NC(=O)CN2CCN(S(=O)(=O)c3cc(Cl)ccc3Cl)CC2)sc(C(=O)N(C)C)c1C | 10µM* | 8% | -6% | ? | -1%
CCOc1ccccc1NS(=O)(=O)c1cc(-c2cnc(C3CC3)o2)ccc1C | -25% | 0% | -3% | · | -49%
CC(=O)c1ccc(-c2cc([C@H]3[C@H]4C=CC[C@@H](C)[C@@H]4C(=O)N3Cc3ccccc3)ccc2F)cc1 | ? | 3% | -13% | 21µM* | 8%
O=S(=O)(c1ccc(-c2cnc(C3CC3)o2)cc1)N1CCN(c2ccc(F)cc2)CC1 | ? | 1% | -25% | · | -28%
Clc1ccc(-c2noc(CSc3nnc(Cc4cccs4)n3-c3ccccc3)n2)cc1 | ? | 0% | -8% | 16µM* | -10%
O=C(O)CCN1C(=O)C2C3C=CC(C3)C2C1=O (stereo unspecified) | -5% | 0% | 4% | 14% | 3%
Cc1cc(C(=O)N/N=C/c2ccc([N+](=O)[O-])o2)c(C)o1 | 18µM* | 8% | -7% | 0% | 11µM*
OCCCNc1ncnc2sc(-c3ccccc3)cc12 | -13% | 13% | 1% | ? | 0%
CN(C)c1ccc(C=c2c3ccccc3n3c2c2c([n+]3C)CCCC2)cc1 | 2.5µM* | -3% | 21µM* | 6.5µM* | -51%
COc1ccc(NC(=O)c2ccc(C)o2)c([N+](=O)[O-])c1 | -7% | 1%[9.22 µM] | 4% | 6% | -12%
Nc1nc(NCc2cccs2)nn1-c1ccccc1 | -20% | 0% | -3% | ? | -12%
CC(=O)Nc1ccc(S(=O)(=O)NCc2nc(-c3ccccc3)no2)cc1 | 15% | 0% | -4% | 2% | 2%
O=C(O)CSc1cc(NS(=O)(=O)c2cccc([N+](=O)[O-])c2)c2ccccc2c1O | 10µM* | -3% | ? | ? | -95%
Cc1nn(C2CCS(=O)(=O)C2)c(Cl)c1/C=C/C(=O)OCC(=O)c1c[nH]c2ccccc12 (stereo unspecified) | -45% | 10% | ? | ? | -32%
Cc1ccc(NC(=O)NC2CC(=O)N(c3ccc4c(c3)OCCO4)C2)cc1 (stereo unspecified) | 4% | 0% | -13% | -12% | -7%
O=C(NC1CCCCC1)N1CCN(c2ccc([N+](=O)[O-])cc2)CC1 | -8% | 0% | -24% | 23µM* | -4%
CCCCCn1c(Sc2ncccn2)nc2c1c(=O)[nH]c(=O)n2C | -25% | 1% | 3% | · | -3%
CCn1c2ccccc2c2cc(/C=N/NC(=O)c3cc(O)cc(O)c3)ccc21 | 16µM* | 5% | -5% | 7% | -52%
O=C(Nc1ccc(OC(F)F)c(Cl)c1)Nc1ccc2c(c1)OCO2 | ? | -1% | -25% | ? | 11µM*
COc1ccc2c(C=O)c[nH]c2c1 | 21% | 4% | 8% | 6% | 11%
Cn1c(=O)[nH]c(=O)c2c1nc([N+](=O)[O-])n2Cc1ccccc1 | 5µM* | ? | ? | 23µM* | 5µM*
COc1ccc(-c2noc(N3CCC(C(=O)Nc4ccccc4Cl)CC3)n2)cc1 | -7% | -2% | 2% | -7% | -11%
Cc1ccc(NS(=O)(=O)c2ccc3c(c2)N(C)CCO3)cc1 | -3% | 3% | -6% | 26µM* | -4%
SMILES | TGFb inhibitor | Nrf2 activator | A549 viability | Nrf2 block | HepG2 viability
O=C(Nc1cccc(C(F)(F)F)c1)C(Sc1ncnc2ccccc12)c1ccccc1 (stereo unspecified) | ? | ? | 3% | ? | -27%
CCOc1ccc(S(=O)(=O)Nc2cc(SCC(=O)O)c(O)c3ccccc23)cc1 | 5µM* | -1% | -19% | ? | 13µM*
CC(NC(=O)COC(=O)c1c[nH]c2ccccc12)c1ccccc1 (stereo unspecified) | 18% | 2% | -17% | 21µM* | -11%
CCOC(=O)c1c(NC(=O)c2cc3n(n2)C(C(F)(F)F)CC(c2ccccc2)N3)sc(C)c1C (stereo unspecified) | ? | 0% | -12% | ? | -15%
O=C(NCc1cccs1)c1noc2c1CCCCC2 | 27% | 2% | -3% | ? | -6%
CCCCN(CC)CCCNC(=O)c1ccc2c(c1)N(Cc1ccc(C)cc1)C(=O)c1ccccc1S2 | 14µM* | -4% | -6% | · | 11µM*
O=C(Nc1ccccc1)C1=C[C@H](c2ccccc2)C[C@H](OCc2ccc(CO)cc2)O1 | 4% | 10% | -17% | -10% | -5%
O=C(NCCc1nc2ccccc2n1Cc1ccccc1F)c1ccc(F)cc1 | 0% | 4% | ? | 23µM* | -8%
COc1ccc(C(=O)Nc2ccc(Cc3ccncc3)cc2)cc1Br | ? | 4% | ? | 18µM* | -71%
COc1ccc(OC)c(-c2cc(C(=O)NCc3ccco3)no2)c1 | -1% | 11µM* | 2% | 4% | -14%
CC1(c2nnc(Cc3ccccc3)o2)CC(c2ccc(OC(F)(F)F)cc2)=NO1 (stereo unspecified) | ? | 1% | -12% | 23µM* | -21%
CCc1c(C)sc(NC(=O)C2CCCCC2C(=O)O)c1C(N)=O (stereo unspecified) | 1% | -1% | 2% | 13% | -38%
